Source: PubChem BioAssay (NCATS)
“And” between values parts separate entries of the source, which are not always exact repeats. Identical values can stand only once. Results filed as inconclusive are left out. A call without a number means that no potency is given here. A number with no mark means an inactive call. The source made the active and inactive calls. Calls come from the whole dose curve; as a rule, active = well fitted curve in the direction sought with a large enough effect; inconclusive = small, poorly fitted or top-dose-only effect, or another doubt; inactive = no such curve, though single readings can be large; an effect the other way counts as inactive or inconclusive.

Legend:
[1] = biological target: Cellular tumor antigen p53 (Homo sapiens) (UniProt P04637); test: Primary qHTS for small molecule compounds that upregulate eGFP-tagged delta133p53alpha (in N-terminal) cells. (AID 2060322); conditions: NCI-H358 eGFP-delta133p53alpha fluorescence, 24 h; activation: hits give high values; note: nearly all actives have a fitted effect of over 75% in size; note: potency is the fitted concentration of half-maximal effect; for activation: series mostly up to about 56 µM
Cellular tumor antigen p53 (Homo sapiens), sequence (P04637 whole entry, looked up): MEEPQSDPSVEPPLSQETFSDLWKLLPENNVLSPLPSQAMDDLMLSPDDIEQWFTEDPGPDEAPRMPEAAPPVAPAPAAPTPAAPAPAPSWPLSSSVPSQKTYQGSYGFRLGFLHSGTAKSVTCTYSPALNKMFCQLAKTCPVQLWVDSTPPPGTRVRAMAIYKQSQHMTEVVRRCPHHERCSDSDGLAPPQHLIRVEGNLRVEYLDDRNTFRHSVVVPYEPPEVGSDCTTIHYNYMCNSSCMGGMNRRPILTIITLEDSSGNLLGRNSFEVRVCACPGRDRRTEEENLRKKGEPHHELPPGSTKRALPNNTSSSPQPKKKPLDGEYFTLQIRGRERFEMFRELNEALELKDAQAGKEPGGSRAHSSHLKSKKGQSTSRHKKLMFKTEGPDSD
Method in brief: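 NCI-H358 cells pre-induced 24 h with 10 ng/ml doxycycline to express N-terminal eGFP-delta133p53alpha, then dosed 24 h at 37C without doxycycline; fixed, Hoechst-stained, GFP intensity by laser scanning cytometry, normalized to DMSO (0%) and 57.5 uM 5-azacytidine (100%).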

[2] = biological target: Aldehyde dehydrogenase, mitochondrial (Homo sapiens) (UniProt P05091); test: qHTS for Inhibitors of the Aldehyde Dehydrogenase Family (ALDH2) Primary screen (AID 2061308); note: nearly all actives have a fitted effect of over 55% in size
[3] = biological target: Retinaldehyde dehydrogenase 3 (Homo sapiens) (UniProt P47895); test: qHTS for Inhibitors of the Aldehyde Dehydrogenase Family (ALDH1A3) Primary screen (AID 2061315)
[4] = BET inhibitor-based combinations targeting novel dependencies in MECOM-rearranged (r) AML: SET-2 cell line (AID 2202231); conditions: SET-2 AML cells viability, CellTiter-Glo luminescence, 48 h; viability: hits give low values, concentration not given here; note: nearly all actives have a fitted effect of over 35% in size; note: potency is the fitted concentration of half-maximal effect
Method in brief: (§1)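 Viability of cells (500 per well) is scored by luminescent CellTiter-Glo at 48 hr post-dosing. Eleven-point titrations are normalized to DMSO and empty controls and reduced to AUC values.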

[5] = BET inhibitor-based combinations targeting novel dependencies in MECOM-rearranged (r) AML: OCI-AML3 cell line (AID 2202232); conditions: Potency: OCI-AML3 viability; note: nearly all actives have a fitted effect of over 35% in size; note: potency is the fitted concentration of half-maximal effect; for viability (% of control): series mostly up to about 46 µM
Method in brief: as §1

[6] = BET inhibitor-based combinations targeting novel dependencies in MECOM-rearranged (r) AML: UCSD-AML1 cell line (AID 2202235); note: nearly all actives have a fitted effect of over 40% in size; note: potency is the fitted concentration of half-maximal effect; for viability (% of control): series mostly up to about 46 µM
Method in brief: (§2)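 Using pin-tool transfer, drugs were added in 11 doses to cells (500/well), incubated 48 hr, and assessed with CellTiter-Glo. Z-AUC is a mean-centring transformation applied separately to each screened line.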

[7] = BET inhibitor-based combinations targeting novel dependencies in MECOM-rearranged (r) AML: AML-191 cell line (AID 2202236; note: nearly all actives have a fitted effect of over 35% in size; note: potency is the fitted concentration of half-maximal effect)
Method in brief: as §1

[8] = BET inhibitor-based combinations targeting novel dependencies in MECOM-rearranged (r) AML: AML-194 cell line (AID 2202237; note: nearly all actives have a fitted effect of over 40% in size; note: potency is the fitted concentration of half-maximal effect)
Method in brief: as §1

[9] = BET inhibitor-based combinations targeting novel dependencies in MECOM-rearranged (r) AML: HNT-34 cell line (AID 2202234); note: nearly all actives have a fitted effect of over 35% in size; note: potency is the fitted concentration of half-maximal effect
Method in brief: as §2

[10] = BET inhibitor-based combinations targeting novel dependencies in MECOM-rearranged (r) AML: MV-4-11 cell line (AID 2202233); note: nearly all actives have a fitted effect of over 45% in size; note: potency is the fitted concentration of half-maximal effect
Method in brief: as §2

SMILES: O=C(NC1CCOCC1)c1ccc(-c2cc(-c3cn[nH]c3-c3ccccn3)ccn2)cc1
- activation [1]: 37.2% and 4.46%
- Potency [2]: inactive
- Potency [3]: inactive
- viability [4]: 101%
- Potency [5]: inactive
- Potency [6]: inactive
- Potency [7]: inactive
- Potency [8]: inactive

SMILES: C[C@@H](NCCCc1cccc(C(F)(F)F)c1)c1cccc2ccccc12
- activation [1]: 1.97%
- Potency [2]: inactive
- Potency [3]: inactive
- Potency [4]: 23.5 µM (active)
- Potency [5]: 16.6 µM (active)
- Potency [9]: 26.3 µM (active)
- Potency [7]: 23.5 µM (active)
- Potency [8]: 26.3 µM (active)

SMILES: FC(F)(F)c1ccc(/C=C/c2nc(COc3ccc(CCCCn4ccnn4)cc3)co2)cc1
- activation [1]: 18.8%
- Potency [2]: inactive
- Potency [3]: inactive
- Potency [4]: 0.0742 µM (active)
- Potency [5]: 0.372 µM (active)
- Potency [9]: inactive
- Potency [6]: inactive
- Potency [8]: inactive

SMILES: COc1ccccc1[C@H](c1cccc2ccccc12)[C@@](C)(C#N)C(=O)N1CCC(c2cccc(C(F)(F)F)c2)CC1
- activation [1]: 0.109%
- Potency [2]: inactive
- Potency [3]: inactive
- viability [4]: 110%
- Potency [10]: 5.25 µM (active)
- Potency [9]: 13.2 µM (active)
- Potency [6]: inactive
- Potency [7]: inactive

SMILES: CC1(C)CNc2cc(NC(=O)c3cccnc3NCc3ccncc3)ccc21
- activation [1]: -11.7% and 7.64%
- Potency [2]: inactive
- Potency [3]: inactive
- viability [4]: 63%
- Potency [5]: inactive
- Potency [8]: inactive

SMILES: CNc1nc(Nc2ccc(C(=O)N3CCOCC3)cc2OC)ncc1Cl
- activation [1]: -0.44% and -2.68%
- Potency [2]: inactive
- Potency [3]: inactive
- viability [4]: 93.5%
- Potency [5]: inactive
- Potency [7]: inactive
- Potency [8]: inactive

SMILES: NC(=O)c1ccc(N(C(N)=O)c2c(F)cccc2F)nc1-c1ccc(F)cc1F
- activation [1]: 24.3% and 1.79%
- Potency [2]: inactive
- Potency [3]: inactive
- viability [4]: 106%
- Potency [10]: inactive
- Potency [9]: inactive
- Potency [6]: inactive
- Potency [7]: inactive
- Potency [8]: inactive

SMILES: CO[C@@H]1COCC[C@@H]1N[C@@H]1CC[C@@](C(=O)N2CCc3ncc(C(F)(F)F)cc3C2)(C(C)C)C1
- activation [1]: -7.67% and -27.6%
- Potency [2]: inactive
- Potency [3]: inactive
- viability [4]: 122%
- Potency [10]: inactive
- Potency [9]: inactive
- Potency [6]: inactive
- Potency [7]: inactive
- Potency [8]: inactive

SMILES: CCOc1ccn(-c2ccc(F)cc2)c(=O)c1C(=O)Nc1ccc(Oc2ccnc(N)c2Cl)c(F)c1
- activation [1]: 49.1%
- Potency [2]: inactive
- Potency [3]: inactive
- viability [4]: 104%
- Potency [10]: 1.48 µM (active)
- Potency [9]: 11.8 µM (active)
- Potency [6]: inactive
- Potency [7]: 8.33 µM (active)

SMILES: Cn1cc(-c2ccc3c(c2)CCN3C(=O)Cc2cccc(C(F)(F)F)c2)c2c(N)ncnc21
- activation [1]: -11.6%
- Potency [2]: inactive
- Potency [3]: inactive
- viability [4]: 105%
- Potency [10]: 9.34 µM (active)
- Potency [7]: 18.6 µM (active)
- Potency [8]: inactive

SMILES: O=C(O)CCCc1c[nH]c2ccccc12
- activation [1]: -8.68% and -9%
- Potency [2]: inactive
- Potency [3]: inactive
- viability [4]: 116%
- Potency [9]: inactive
- Potency [6]: inactive
- Potency [7]: inactive

SMILES: CC(C)NC(=O)N1CC[C@H](N=C2Nc3cc(F)ccc3N(CC(F)F)c3ccc(Cl)cc32)C1
- activation [1]: 4.33%
- Potency [2]: inactive
- Potency [3]: inactive
- viability [4]: 109%
- viability (% of control) [9]: 99.5% [at 8.46 µM]
- viability (% of control) [6]: 104% [at 8.46 µM]
- viability (% of control) [7]: 98.9% [at 8.46 µM]

SMILES: Cn1ncnc1[C@H]1c2n[nH]c(=O)c3cc(F)cc(c23)N[C@@H]1c1ccc(F)cc1
- activation [1]: -4.3% and 20.1%
- Potency [2]: inactive
- Potency [3]: inactive
- Potency [4]: 3.72 µM (active)
- Potency [10]: 0.0332 µM (active)
- Potency [7]: 1.86 µM (active)
- Potency [8]: 1.86 µM (active)

SMILES: NC(=O)c1cnc(-c2ccc(C3(N)CCC3)cc2)c(-c2ccccc2)c1
- activation [1]: 29% and -2.68%
- Potency [2]: inactive
- Potency [3]: inactive
- viability [4]: 104%
- Potency [10]: 3.32 µM (active)
- Potency [6]: 1.32 µM (active)
- Potency [7]: inactive
- Potency [8]: inactive

SMILES: COc1ccc(C(=O)C2CCN(CC(=O)N(Cc3nc4c(c(=O)[nH]3)COCC4)CC3CC3)CC2)cc1
- activation [1]: 25.7%
- Potency [2]: inactive
- Potency [3]: inactive
- viability [4]: 110%
- Potency [10]: inactive
- Potency [9]: inactive
- Potency [6]: inactive
- Potency [8]: inactive

SMILES: COCCNCc1ccc(-c2cc3nccc(Oc4ccc(NC(=O)C5(C(=O)Nc6ccc(F)cc6)CC5)cc4F)c3s2)nc1
- Potency [1]: 19 µM (active)
- Potency [2]: inactive
- Potency [3]: inactive
- Potency [4]: 13.2 µM (active)
- Potency [9]: 2.95 µM (active)
- Potency [6]: 8.33 µM (active)
- Potency [7]: 8.33 µM (active)
- Potency [8]: 5.25 µM (active)

SMILES: CNc1nc(Nc2cnn([C@H]3CCN(C4COC4)C[C@@H]3F)c2Cl)ncc1C(F)(F)F
- activation [1]: -10.7% and -17.9%
- Potency [2]: inactive
- Potency [3]: inactive
- viability [4]: 94.3%
- Potency [10]: 1.32 µM (active)
- Potency [7]: 16.6 µM (active)
- Potency [8]: inactive

SMILES: O=C1CCCC2=C1C(c1[nH]ncc1Cl)N=C(Nc1nc3ccccc3o1)N2 (configuration not stated)
- activation [1]: -17.4% and 19.7%
- Potency [2]: inactive
- Potency [3]: inactive
- viability [4]: 78.9%
- Potency [10]: 10.5 µM (active)
- Potency [7]: 16.6 µM (active)
- Potency [8]: inactive
